The structures appear in SMILES notation. Values without a mark were called inactive. Activity calls are given as the source filed them. Calls come from the whole dose curve; as a rule, active = well fitted curve in the direction sought with a large enough effect in the repeat runs; inconclusive = weak or mixed curves; inactive = flat fitted curve, though single readings scatter.
% is set by controls: 0 for no effect and ±100 for the full control effect.

A short description of the test: qHTS assay to test for compound auto fluorescence at 535 nm (green) in HepG2 cell free culture (AID 720686). Conditions: Cell-free medium, green autofluorescence 485/535 nm; series mostly up to 91.3 µM; fluorescence, % of fluorescein control: at the top concentration. The text has this:
U.S. Tox21 Program National Center for Advancing Translational Sciences [NCATS] NIH Chemical Genomics Center [NCGC] U.S. Environmental Protection Agency [EPA] National Institutes of Environmental Health Sciences [NIEHS] National Toxicology Program [NTP] U.S. Food and Drug Administration [FDA] Tox21 Assay Overview: Compound auto fluorescence often interferes with screening of the compound library against various biological targets and signaling pathways. Some of these compounds may have fluorophoric properties. Such properties may interfere with the assay outputs resulting in false positives and/or negatives. To decrease such complications and ensure the compound activities are relevant in terms of biological response, the Tox21 10K compound library was screened for auto fluorescence. From the fluorophores used as reporter signals in our screening assays, the auto fluorescence equivalencies of compounds against three fluorophores have been evaluated: Triamterene, Fluorescein and Rose Bengal sodium for blue, green and red fluorescence, respectively. The fluorescence intensities were measured using Excitation/Emission wavelengths at 405/460nm, 485/535nm and 540/590nm for blue, green and red labels, respectively. This assay includes the green fluorescence data.
Tox21 Assay Protocol Summary: 5 uL of culture medium (MEM containing 10% FBS) per well was dispensed into black wall/clear bottom 1536-well plates using a Multidrop Combi Dispenser (ThermoFisher Scientific, Waltham, MA). After 23 nL compound or DMSO vehicle was transferred into assay plate by a pintool work station (Kalypsys, San Diego, CA), fluorescence intensities in the assay plates were measured by an Envision (PerkinElmer, Shelton, CT) plate reader using three labels for measuring blue, green and red fluorescence at […] 460, 535 and 590nm respectively.
(Quantitative high-throughput screening tests each substance at several concentrations.)
For `CCOc1cccc(-n2cc(C(=O)N3CCN(c4cc(C(=O)O)c5ccccc5c4)CC3)nc2-c2ccc(C)cc2)c1`, the “fluorescence, % of fluorescein control” value is -0.0066%.

In the case of `O=c1cc(-c2ccccc2)oc2ccc3ccccc3c12`, the “fluorescence, % of fluorescein control” value was 0.0689%.

Consider `CO/N=C(/C(=O)N[C@@H]1C(=O)N2C(C(=O)O)=C(COC(N)=O)CS[C@H]12)c1ccco1`, for which the compound was classed as inactive. Consider `OCCN1CCN(CCCN2c3ccccc3Sc3ccc(Cl)cc32)CC1`, for which the fluorescence, % of fluorescein control is 0.137% [at 18.6 µM]. On the same count and under the same terms, the figure for `O=[N+]([O-])c1ccc(O/N=C/c2cc(Br)c(O)c(Br)c2)c([N+](=O)[O-])c1` is 0.0439%; for `C=CCc1ccccc1OCC(O)CNC(C)C` (stereo not given) it is 0.0432% [at 46 µM]; for `CC(C)C(O)(c1ccc(OC(F)(F)F)cc1)c1cncnc1` (stereo not given) it is 0.0174%.

As for `Cc1cc(C)c(N)cc1C`, the “fluorescence, % of fluorescein control” value was -0.119%. Still for that read-out and setting: the figure for `N#CCCN(CCO)CCO` is -0.145%. Still for that read-out and setting: next, `COc1ccccc1Oc1c(NS(=O)(=O)c2ccc(C(C)(C)C)cc2)nc(-c2ncccn2)nc1OCCO`: -0.0278% [at 46 µM]. Same read-out and setting: next, `O=c1[nH]c2ccc(Cl)cc2o1`: -0.0339%; `COc1cc(Nc2c(C#N)cnc3cc(OCCCN4CCN(C)CC4)c(OC)cc23)c(Cl)cc1Cl`: 0.148% [at 46 µM]. As for `CC(=O)Nc1cc(S(=O)(=O)O)cc2cc(S(=O)(=O)O)c(N=Nc3ccccc3)c(O)c12`, the “fluorescence, % of fluorescein control” value was -0.102%. On to `CC(C)(C)C(=O)C(=O)O`, for which the “fluorescence, % of fluorescein control” value is -0.125%. For `CCN(CC)CCNC(=O)COc1ccc(OC)cc1`, the “fluorescence, % of fluorescein control” value is -0.0739% [at 46 µM]. On the same count and under the same terms, next, `Cc1ccccc1N=C(N)Nc1ccccc1C`: 0.0393%. Same read-out and setting: the figure for `Oc1ccc(Cl)c2cccnc12` is -0.0514% [at 46 µM]; for `O=C(Nc1cccc2c(=O)cc(-c3nn[nH]n3)oc12)c1ccc(OCCCCc2ccccc2)cc1` it is 0.0444% [at 46 µM]; for `Cc1ccc2c(Br)cc(Br)c(O)c2n1` it is 0.0216% [at 46 µM].

Regarding `CC(C)Nc1cccnc1N1CCN(C(=O)c2cc3cc(NS(C)(=O)=O)ccc3[nH]2)CC1`, the “fluorescence, % of fluorescein control” value is -0.0031% [at 46 µM]. The same measure, in the same setting: the figure for `COC(=O)C1=C(C)NC(C)=C(C(=O)O[C@@H]2CCCN(Cc3ccccc3)C2)[C@@H]1c1cccc([N+](=O)[O-])c1` is 0.0293% [at 46 µM]; for `CC(=O)NC1(c2cccc(F)c2)CCN(CC[C@@]2(c3ccc(Cl)c(Cl)c3)CN(c3ccccc3)C(=O)CO2)CC1` it is 0.0929%.

Turning to `CCCC(C(=O)OCCN(CC)CC)(c1ccccc1)c1ccccc1`, the “fluorescence, % of fluorescein control” value is 0.0444% [at 46 µM]. On the same count and under the same terms, the figure for `CN1C[C@H](C(=O)N[C@]2(C)O[C@@]3(O)[C@@H]4CCCN4C(=O)[C@H](Cc4ccccc4)N3C2=O)C[C@@H]2c3cccc4[nH]cc(c34)C[C@H]21` is 0.678% [at 46 µM]. On the same count and under the same terms, the figure for `O=C(O)c1cccc(-c2noc(-c3ccccc3F)n2)c1` is -0.0011% [at 46 µM].

Consider `Cc1ccccc1S`, for which the “fluorescence, % of fluorescein control” value was 0.0482%. Take `CC(C)(c1ccccc1)c1ccccc1`: the “fluorescence, % of fluorescein control” value was 0.0513%. Still for that read-out and setting: next, `CC1CC(C)C(=O)C1=O` (stereo not given): -0.0565%; `CCC1CO1` (stereo not given): 0.0009%. Regarding `O=C(O)CCCCCCCCCCCBr`, the “fluorescence, % of fluorescein control” value is -0.0236%.

`C[C@@H](O)[C@H]1C(=O)N2C(C(=O)O)=C([C@H]3CCCO3)S[C@H]12`: the “fluorescence, % of fluorescein control” value was 0.25% [at 46 µM]. Take `Cc1ccc(OC(=O)c2ccccc2O)cc1`: the “fluorescence, % of fluorescein control” value is 0.065%. Turning to `CCC(=O)OC`, the “fluorescence, % of fluorescein control” value is 0.0521%. On the same count and under the same terms, the figure for `CCOC(=O)[C@H](CCc1ccccc1)N[C@@H](C)C(=O)N(CC(=O)O)C1Cc2ccccc2C1` is 0.0306% [at 46 µM]; for `OC[C@H]1O[C@@H](n2cnc3c(=S)nc[nH]c32)[C@H](O)[C@@H]1O` it is 0.0114% [at 46 µM]. Still for that read-out and setting: the figure for `CC(C)=CCC/C(C)=C/CC/C(C)=C/CCC(=O)OC/C=C(\C)CCC=C(C)C` is 0.0142% [at 46 µM]. Still for that read-out and setting: the figure for `CCCCN1CCCC1C(=O)Nc1c(C)cc(C)cc1C` (stereo not given) is 0.0236% [at 46 µM]. Take `O[C@@H]1CO[C@H]2[C@@H]1OC[C@@H]2O`: the “fluorescence, % of fluorescein control” value is 0.0309% [at 46 µM].

`O=C=Nc1ccc(Cl)c(Cl)c1`: the “fluorescence, % of fluorescein control” value was -0.0776%. For `C=C1C[C@@]23CC[C@H]4[C@@](C)(CCC[C@@]4(C)C(=O)O[C@@H]4O[C@H](CO)[C@@H](O)[C@H](O)[C@H]4O)[C@@H]2CC[C@]1(O[C@@H]1O[C@H](CO)[C@@H](O)[C@H](O[C@@H]2O[C@H](CO)[C@@H](O)[C@H](O)[C@H]2O)[C@H]1O[C@@H]1O[C@H](CO)[C@@H](O)[C@H](O)[C@H]1O)C3`, the “fluorescence, % of fluorescein control” value is 0.0428%.

Source of the values: PubChem BioAssay (Tox21).
